A selection: hits, their analogues and other compounds. The true share with any hit is near 11%.
Coupling enz: qHTS Assay for Inhibitors of Fructose-1,6-bisphosphate Aldolase from Giardia Lamblia: Coupling assay counterscreen | 290,000 tested, 0.67% active | coupling enzyme system counterscreen, AmpLite Red fluorescence | activity change, negative = inhibition, % at 58.2 µM, hits read low; in the data active = activity change below about -30%
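Coupling enzymes only (glyceraldehyde-3-phosphate) + compound, at 57.5 uM final, 10 min RT; add substrate/coupling/AmpLite Red mix, 20 min RT; fluorescence ex 525/em 598 nm. Actives flag coupling-system interference.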
G9a inh: qHTS Assay for Inhibitors of Histone Lysine Methyltransferase G9a | G9a H3K9 monomethylation, AlphaScreen, 2 h | Potency, µM (highest dose often 102 µM), without a hit: top-dose activity, negative = inhibition, most hits filed as inhibitors | 350,000 tested, 8.8% active; note: potency is the fitted concentration of half-maximal effect; nearly all actives have a fitted effect of over 75% in size
Target sequence (Q96KQ7 913-1193 limits assumed): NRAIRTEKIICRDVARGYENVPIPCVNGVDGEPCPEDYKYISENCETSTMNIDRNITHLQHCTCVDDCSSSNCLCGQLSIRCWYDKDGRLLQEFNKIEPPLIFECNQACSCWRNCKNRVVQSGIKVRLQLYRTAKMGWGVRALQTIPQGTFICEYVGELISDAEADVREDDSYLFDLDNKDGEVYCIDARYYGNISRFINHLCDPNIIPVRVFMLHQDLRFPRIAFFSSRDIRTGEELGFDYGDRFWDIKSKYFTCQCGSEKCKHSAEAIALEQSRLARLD
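AlphaScreen read-out: biotin-H3K9 peptide (500 nM) methylation by 20 nM enzyme with 20 uM SAM, 2 h at room temperature after 15 min compound preincubation; anti-monomethyl H3K9 antibody plus donor/acceptor beads, 10 min dark.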
Sfp inh: qHTS Assay for Inhibitors of Bacillus subtilis Sfp phosphopantetheinyl transferase (PPTase); 310,000 tested, 3.5% active; Potency, µM, without a hit: largest response in the series, negative = inhibition, actives largely listed as inhibitors; Biochemical Sfp PPTase activity, qHTS;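 note: the enzyme is Sfp with the accession as filed and its product quenches rhodamine fluorescence; potency is the fitted concentration of half-maximal effect; 0% = enzyme reaction without inhibitor and -100% = no enzyme wells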
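Compounds were incubated with enzyme (final 15 nM) for 15 min at room temperature before substrate addition started the reaction. Fluorescence at 525 nm excitation, 598 nm emission was recorded immediately and after 30 minutes.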
Tau fibril FP: qHTS for Inhibitors of Tau Fibril Formation, Fluorescence Polarization; K18 P301L tau heparin fibrillization, Alexa594 FP, 6 h; 280,000 tested, 0.39% active; AID 1468, 2008; Potency, µM (titrated, usually from 57.7 µM), inactives show at the highest dose activity, negative = inhibition, most hits filed as inhibitors; Microtubule-associated protein tau (Homo sapiens), P10636; note: potency is the fitted concentration of half-maximal effect; nearly all actives have a fitted effect of over 55% in size
Target sequence (P10636 561-689 P618L limits assumed): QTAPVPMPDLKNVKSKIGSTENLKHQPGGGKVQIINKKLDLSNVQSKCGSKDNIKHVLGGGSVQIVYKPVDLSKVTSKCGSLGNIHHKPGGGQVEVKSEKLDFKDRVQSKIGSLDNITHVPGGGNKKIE
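Heparin (20 uM) drove fibril formation of recombinant tau K18 P301L, 15 uM unlabeled with 0.24 uM Alexa 594 label, for 6 hr at 37 C in 100 mM sodium acetate pH 7. Fluorescence polarization (555/632 nm) read 1 hr after 30 uM ThT.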
Tau ThT inhib: qHTS for Inhibitors of Tau Fibril Formation, Thioflavin T Binding; Microtubule-associated protein tau (Homo sapiens), P10636; recombinant tau K18 P301L, heparin-induced fibrillization, ThT fluorescence; Potency, µM (titrated, usually from 57.4 µM), inactives show top-dose activity, negative = inhibition, actives largely listed as inhibitors; 270,000 tested, 2.1% active; note: potency is the fitted concentration of half-maximal effect; nearly all actives have a fitted effect of over 55% in size
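Fibril formation assay: tau K18 P301L at 15 uM with trace Alexa 594 label, heparin inducer 20 uM, pH 7 sodium acetate buffer, 37 C for 6 hr; endpoint ThT signal.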
Tau fluor counter: Counterscreen qHTS for Inhibitors of Tau Fibril Formation, Fluorescence Polarization; 280,000 tested, 0.93% active; tau K18 P301L (four-repeat tau fragment) Alexa594 fluorescence, heparin fibrillization; AID 1463, 2008; Potency, µM (doses to about 57.7 µM), inactives show top-dose activity change, negative = decrease; note: potency is the fitted concentration of half-maximal effect; nearly all actives have a fitted effect of over 55% in size
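Human K18 P301L tau (15 uM unlabeled plus 0.24 uM Alexa 594-labeled, final) in 100 mM sodium acetate pH 7 was mixed with compound and 20 uM heparin and incubated 6 hr at 37 C.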
Numbers without * were called inactive; ? = inconclusive; . = no result given; [ ] = remark or other dose. Unless noted, calls come from the whole dose curve; as a rule, active = well fitted curve in the direction sought with a large enough effect; inconclusive = small, poorly fitted or top-dose-only effect, or another doubt; inactive = no such curve, though single readings can be large; an effect the other way counts as inactive or inconclusive. Unless noted, % is set by controls: 0 for no effect and ±100 for the full control effect.

SMILES | Coupling enz | G9a inh | Sfp inh | Tau fibril FP | Tau ThT inhib | Tau fluor counter
Cn1c(-c2cccc(Br)c2)cnc1NCc1cccnc1 | -0.4 | 14.1µM* | ? | 2.7% | -16.9% | -16.9%
NC(=O)CSc1nnc(NC(=O)c2ccc(S(=O)(=O)N3CCCCC3)cc2)s1 | . | 6.31µM* | . | . | . | .
CN(NC1OC(=O)c2ccccc21)c1ccc(Cl)cc1[N+](=O)[O-] (centres undefined) | 17.6 | . | 9.5% | 10.1% | ? | 1.9%
Cc1ccc(C)c(N2CCN(C(=O)c3cc4c(C)nc5ccccc5c4o3)CC2)c1 | -0.7 | ? | ? | . | . | .
CCOC(=O)c1ccc(Nc2cc(C)nc(C)c2C(=O)OCC)cc1 | 0.1 | -6.3%[59 µM] | 16.0% | 12.4% | -12.2% | -3.8%
c1ccc(CN2CCN(C3=Nc4cccc5cccc3c45)CC2)cc1 | -9.7 | ? | -5.7% | -3.2% | ? | -16.7%
Cc1[nH]c2ccc(C(=O)N3CCCC3)cc2c1C | -7.8 | -35.6% | 2.2% | . | . | .
COc1ccc2nc(C)cc(N3CCC(C(N)=O)CC3)c2c1 | 2.4 | -10.3%[59 µM] | -7.0% | -5.1% | -6.0% | -9.0%
O=[N+]([O-])c1cc(Cl)cc(/C=N/n2cnnc2)c1O | 2.0 | -10.8% | 22.6% | 4.4% | ? | 6.0%
COc1ccc(CNC(=O)Cn2c(=O)oc3cc(S(=O)(=O)NCc4ccccc4)ccc32)cc1 | . | 12.7%[59 µM] | . | -10.0% | -7.7% | -12.9%
CC(C)Nc1nnc(SCC(=O)Nc2ccc(F)cc2)s1 | 4.0 | 39.8µM* | -11.8% | 8.8% | -9.0% | -1.9%
COC(=O)NC(/C=C/c1ccccc1)C(C(C)=O)C(=O)OC (centres undefined) | 0.1 | . | -17.3% | 4.4% | -4.6% | -2.6%
CCCNC(=O)c1onc(CSc2ccc(F)cc2)c1C(=O)NCC1CC1 | . | -0.7%[2.33 µM] | . | . | . | .
Cc1ccc(C)c(S(=O)(=O)Nc2ccc3oc(C)c(C(=O)O)c3c2)c1 | 3.5 | 39.8µM* | -11.9% | . | . | .
Cc1cc(NC(=O)C23CC4CC(CC(C4)C2)C3)n[nH]1 | 0.4 | 12.6% | 21.8% | -3.5% | 0.2% | -9.3%
COc1ccc(Cl)cc1C(=O)NNC(=O)COC(=O)CC(NC(C)=O)c1ccccc1 (centres undefined) | . | -28.9% | . | . | . | .
O=C1NC(=S)S/C1=C\c1coc2ccccc2c1=O | 5.8 | 50.1µM* | 2.1% | -8.3% | 7.94µM* | -4.1%
Cc1ccc2nc(NC(=O)CSc3nncc(=O)n3N)sc2c1 | -1.0 | 16.8%[59 µM] | -16.1% | 1.8% | ? | -8.0%
Cc1ccc(N2CCN(C(=S)c3ccc(N(C)C)cc3)CC2)cc1 | 0.2 | 5.01µM* | 20µM* | 6.6% | ? | ?
CCSc1nc2sc3c(c2c(=O)[nH]1)CCCC3 | -1.7 | 0.7%[59 µM] | 9.3% | -10.9% | -10.0% | -0.7%
COc1cc(C(=S)N2CCOCC2)ccc1OC(=O)c1cc(OC)c(OC)c(OC)c1 | 0.2 | 14.1µM* | 50.1µM* | . | . | .
N#C/C(=C\c1ccncc1)c1nc2ccccc2c(=O)[nH]1 | -1.5 | 25.1µM* | -17.6% | 1.7% | ? | -15.3%
O=C(Cn1ncn2nc(-c3cccs3)cc2c1=O)NCc1ccccc1Cl | . | -1.1%[59 µM] | . | -6.0% | -1.5% | 1.1%
CC1Cc2ccccc2N1CC(=O)NC(c1ccccc1)c1ccccc1 (centres undefined) | -0.5 | 2.5%[59 µM] | 11.8% | 7.5% | -9.0% | -10.3%
O=C(NC(Cc1ccccc1)C(=O)O)/C(=C\c1ccc(Cl)cc1)NC(=O)c1ccco1 (centres undefined) | 3.5 | 79.4µM* | 18.2% | . | . | .
SMILES | Coupling enz | G9a inh | Sfp inh | Tau fibril FP | Tau ThT inhib | Tau fluor counter
CC(=O)c1cccc(-n2c(CCC(=O)O)ccc2-c2ccc(C)cc2)c1 | 10.7 | 17.6%[2.33 µM] | -18.8% | . | . | .
O=c1nc2n(c3sc4c(c13)CCCC4)C(CBr)CS2 (centres undefined) | 5.3 | 50.1µM* | -10.5% | -4.6% | -20.8% | -12.8%
COc1ccc(-c2cnnc(N/N=C/c3ccc(C)o3)n2)cc1 | 6.1 | 22.3% | 23.4% | 9.5% | 2.82µM* | -29.9%
COc1cc(C2NC(=O)NC(C)=C2C(=O)Nc2cc(C)cc(C)c2)ccc1O (centres undefined) | . | -26.1%[59 µM] | . | -5.0% | -10.4% | -12.2%
O=C(NCCCCc1ccccc1)C12CN(Cc3ccccc3)CC1C(c1ccc([N+](=O)[O-])cc1)=NO2 (centres undefined) | -1.4 | ? | 28.2µM* | -8.9% | -12.0% | ?
COCCNC(=O)C1(C(F)(F)F)C/C(=C/CCO)CCCO1 (centres undefined) | 2.4 | . | 14.8% | . | . | .
CN(c1ccccc1)S(=O)(=O)c1cccc(C(=O)NCCc2ccc(O)c(O)c2)c1 | -8.2 | 8.91µM* | 17.8µM* | -6.6% | ? | ?
O=C1OC(/C(=C\Nc2cc(Cl)ccc2O)[N+](=O)[O-])c2ccccc21 (centres undefined) | 3.0 | 10µM* | 3.1% | -19.3% | ? | -22.8%
Cn1c(C(=O)c2ccccc2[N+](=O)[O-])nc2ccccc21 | -30.2* | -42.0% | 1.9% | -1.9% | 0.6% | -4.6%
O=C(CSc1nnc(CNC(=O)c2ccccc2F)o1)NCc1ccccc1 | 2.3 | 15.1%[59 µM] | 10.3% | 4.8% | -6.8% | -6.0%
CCN1/C(=C\c2ccc3cc(C)ccc3[n+]2CC)Sc2cc(C)c(C)cc21 | 2.2 | 20µM* | 17.8µM* | ? | 7.94µM* | ?
CC(C)(C)c1ccc(/C=N/NC(=O)Cc2c[nH]c3ccccc23)cc1 | 0.9 | 11.6%[2.33 µM] | 1.4% | -13.9% | ? | 14.1µM*[quencher]
CCOC(=O)/C(=N\Nc1ccc(Br)cc1)N1CC(C)OC(C)C1 (centres undefined) | -2.3 | 3.16µM* | -10.5% | 2.8% | -5.7% | -25.1%
Cc1cc(C(C)(C)C)ccc1OCCN(C)C | 2.6 | 8.91µM* | -23.5% | 5.0% | 2.7% | 8.2%
COc1ccc(CC(=O)NCc2nnc(SCC(=O)c3ccc(OC)cc3)n2C)cc1 | 5.4 | -26.2% | 16.1% | -2.3% | -3.1% | -2.0%
